In the library only some 3.4% were active in any assay of this set; here they are far more common.
TEAD-YAP inh: TEAD-YAP interaction inhibition | HEK-TIYL cells, TEAD-Gal4/YAP UAS-luciferase luminescence | inhibition, % at 9.12 µM | actives 1.4% (n = 640,000) | AID 1259422; in the data active = inhibition above about 32%;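 note: 0% = median of test compound wells and 100% = reference inhibitor wells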
GPR151 ag: human GPR151 activation | Q8TDV0 | PathHunter beta-arrestin GPR151 cells, luminescence | activation, % at 11.2 µM | actives 1% (n = 650,000); in the data active = activation above about 4.9%;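 note: 0% = median of compound wells and 100% = cells with positive control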
MITF primary: human MITF inhibition, primary screen; O75030; actives 0.91% (n = 650,000); AlphaScreen MITF homodimerization, bead proximity signal; inhibition, % at 2.6 µM; AID 1259374; in the data active = inhibition above about 50%;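 note: 0% = vehicle wells with protein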
Target sequence (O75030 whole entry, looked up): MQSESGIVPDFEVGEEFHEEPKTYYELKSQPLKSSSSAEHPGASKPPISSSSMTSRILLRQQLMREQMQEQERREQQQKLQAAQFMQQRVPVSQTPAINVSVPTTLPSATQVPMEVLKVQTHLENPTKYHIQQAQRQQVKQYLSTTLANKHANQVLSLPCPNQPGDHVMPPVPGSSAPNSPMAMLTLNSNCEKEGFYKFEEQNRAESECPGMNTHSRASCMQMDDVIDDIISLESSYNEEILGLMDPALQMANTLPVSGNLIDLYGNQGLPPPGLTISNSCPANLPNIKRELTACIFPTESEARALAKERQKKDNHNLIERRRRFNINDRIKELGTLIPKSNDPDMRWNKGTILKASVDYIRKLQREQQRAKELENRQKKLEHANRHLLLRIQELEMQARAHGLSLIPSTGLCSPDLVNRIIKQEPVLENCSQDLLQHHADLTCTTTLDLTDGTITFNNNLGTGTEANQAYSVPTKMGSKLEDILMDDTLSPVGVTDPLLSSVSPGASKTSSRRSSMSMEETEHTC
FBW7 act: activators of human E3 ligase FBW7 | Q969H0 | AlphaScreen FBW7–phospho-cyclin E peptide binding, activator screen | normalized activity (activation), % at 26.1 µM | actives 0.13% (n = 650,000) | AID 1259310; in the data active = normalized activity above about 1.9%;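 note: purified mutant Fbw7 with reduced substrate affinity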
Active calls of the source: *.

SMILES	TEAD-YAP inh	GPR151 ag	MITF primary	FBW7 act
CC(Oc1ccccc1)C(=O)Nc1ncc(Cc2ccccc2)s1 (stereo not drawn)	42*	-1	0	0
Clc1ccc(CSc2nnc3c(n2)[nH]c2ccccc23)c(Cl)c1	8	0	12	0
CCOC(=O)c1ccc(N/C=C\C(=O)c2ccc3c(c2)OCO3)cc1	33*	-1	-11	0
Cc1cnc(C(=O)Nc2ccc3c(c2)oc2ccccc23)cn1	-2	-1	-2	0
Cc1ncoc1C(=O)NCCN1Cc2ccccc2OC(c2ccccc2)C1 (stereo not drawn)	-2	1	-3	1
CC(C)n1cnc2c(NC3CCN(Cc4ccccc4)CC3)nc(Nc3ccncc3)nc21	69*	-1	-10	0
O=C(Nc1ccccc1C(=O)N1CCCC1)c1ncoc1-c1ccccc1C(F)(F)F	63*	0	-12	0
COc1ccc(/C=C2\C(=O)Nc3ccc(Br)cc32)c(OC)c1OC	53*	0	9	0
O=C(COc1ccc(Br)cc1)Nc1ccc(Cl)cc1C(=O)O	13	0	4	1
COCc1cc(=O)[nH]c2cc(NC(=O)c3cccc(OC)c3)c(C)cc12	12	0	-3	0
CC(C)N(Cc1nc(-c2ccccc2)no1)C(=O)CCN1C(=O)c2ccccc2C1=O	9	3	-8	0
CCOc1ccc(NC(=O)c2ccc(F)c(S(=O)(=O)N(CC)Cc3ccccc3)c2)cc1	62*	-1	3	0
COC(=O)c1ccc(OCCOCCOc2cccc3ccc(C)nc23)cc1	2	-1	7	0
CC(C)CC(=O)Nc1ccnn1C1CCN(Cc2ccc(F)cc2Cl)CC1	10	2	1	0
CC(C)n1cc(-c2ccc3ccccc3n2)cn1	82*	-9	0	0
CCOC(=O)c1cc[n+](CC(=O)c2ccc3ccccc3c2)cc1	4	0	-8	0
Cc1nnc(NC(=O)Cn2c3c(c4ccccc42)CCC3)s1	-6	3	18	0
COCCN(Cc1ccccn1)C(Cc1ccccc1)C1CCN(Cc2cnn(C)c2)CC1 (stereo not drawn)	-2	-1	-2	0
COC(=O)c1ccc(CSc2nc3ccncc3[nH]2)cc1	92*	-3	4	0
Cc1cnc(CNc2cc(-c3cncc(-c4ccccc4)c3)nc(C)n2)cn1	46*	1	0	0
COc1cc(NC(=O)c2cccc(-n3cc(Nc4cnnn4-c4ccccc4)cn3)c2)ccc1N1CCOCC1	18	-2	7	0
CCCOc1ccc(/C=C2/C(=O)ON=C2C)cc1OC	-4	0	35	0
N#Cc1c(NC(=O)CCc2ccccc2)sc2c1CCCC2	47*	0	12	0
CC1(C)CC(N2CCOCC2)=CC(=[N+]2CCOCC2)C1	4	0	-9	0
CC1CCN(C(=O)c2ccc3nc(N4C(=O)CCC4=O)sc3c2)CC1	-10	0	17	1.9*
SMILES	TEAD-YAP inh	GPR151 ag	MITF primary	FBW7 act
O=C(CCc1nnc(-c2ccccc2)o1)NCc1nc2ccccc2s1	-4	-1	-1	0
COc1ccc(S(=O)(=O)Nc2cc(OC)c(Cl)cc2OC)cc1	64*	1	14	1
CCCNc1ccnc2c(-c3cccc(/C=C/C(=O)O)c3)cnn12	64*	-1	-19	0
COc1ccc(Nc2nc(NCc3ccco3)c3ccccc3n2)cc1	50*	2	7	0
CCOc1ccc2ccc(OCC)c(/C=C3/NC(=S)NC3=O)c2c1	57*	-1	-3	0
CC(C)n1cnc2c(NC3CCN(Cc4ccccc4)CC3)nc(Nc3cnccn3)nc21	76*	2	12	0
COc1ccc(C(=O)/C=C/Nc2cc(C)ccn2)cc1	36*	-7	1	0
O=C(CSc1ccccn1)Nc1ccc(F)c(F)c1	-18	1	2	0
Fc1ccccc1-c1cn2c3c(nnc2n1)CCCC3	92*	-1	-1	0
COc1ccc(CSc2n[nH]c(C)n2)cc1Br	34*	-1	5	0
N#C/C(=C\c1ccc(F)cc1)C(=O)Nc1ccc([N+](=O)[O-])cc1Cl	1	0	0	0
CCN(CC)S(=O)(=O)c1ccc(N/N=C/c2ccccc2[N+](=O)[O-])nc1	-2	1	1	0
CCCCN(C)c1nnc(NC(=O)Nc2ccc(CC(=O)OCC)cc2)s1	2	0	7	0
O=C1CCCN1CCCNc1nc(-c2csc3ccccc23)nc2c1ncn2Cc1ccc(C(F)(F)F)cc1	-8	0	-9	0
COc1ccc(C(=O)Oc2ccccc2[N+](=O)[O-])cc1I	13	1	10	0
Cn1cnnc1-c1cccc(NC(=O)C2(c3ccccc3)CCCC2)c1	5	-1	18	1
COc1cccc(/C=N/NC(=O)c2ccncc2)c1O	6	1	61*	-1
COCCNCCCCOc1c(C)cccc1C(C)(C)C	-6	0	26	0
CCCCCn1c(SCC(=O)OCC)nc2cc(C(=O)N3CCN(C(=O)OCC)CC3)ccc2c1=O	1	-1	4	1
CCOc1ccc(Nc2nc(-c3ccc(OC)c(OC)c3)c(CC(=O)O)s2)cc1	34*	1	0	0
CCc1ccc(-n2c(=S)sc3c(=O)n(-c4ccc(F)cc4)c(SCc4cccc([N+](=O)[O-])c4)nc32)cc1	4	-1	-5	0
NC(=O)Nc1ccc(C(=O)OCC(=O)NC2CCCCC2)cc1	34*	-1	6	0
CCCOC1CCCN(C(=O)CCc2nnc(Cc3cccc(C)c3)o2)C1 (stereo not drawn)	-56	1	17	0
COc1cc(/C=C2/C=C(c3ccc(C)cc3)OC2=O)ccc1C	32*	0	10	0
O=C(NCCOc1ccccc1)c1cc(NCc2ccc3c(c2)OCO3)nc2ccccc12	-6	6.1*	13	0
SMILES	TEAD-YAP inh	GPR151 ag	MITF primary	FBW7 act
O=C(Oc1ccc([N+](=O)[O-])c2cccnc12)c1ccccc1	57*	0	82*	-1
Cc1csc(N/N=C\CCc2ccccc2)n1	-39	0	1	0
CC(C)N(CCNc1nc(-c2ccc(N3CCOCC3)nc2)nc2c1ncn2-c1ccsc1)C(C)C	43*	0	6	0
Cc1ccc(C(C)C)c(OCC(O)CN2CCN(c3ccccn3)CC2)c1 (stereo not drawn)	-1	-2	8	0
CCC(CC)NC(=O)c1cccc(I)c1	34*	1	-7	0
Oc1ccc(CCNc2ncnc3nc(N4CCN(c5ccccn5)CC4)[nH]c23)cc1	39*	0	10	0
O=c1nc(SCc2cccc3ccccc23)c2c(n1CCCO)CCCC2	1	0	-11	0

Source: PubChem (The Scripps Research Institute Molecular Screening Center)
